The results in this text go back to PubChem BioAssay.

The list shows a part of the results. The source made the active and inactive calls.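 Rule for the calls, unless noted: active = mean inhibition of the reporter signal across four replicates at the single tested dose of 50% or more; inactive = the rest.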

The nature of assay [1]: HIF-2a driven luciferase blockers, single dose – luminescence, 786-0 RCC cells, confirmation (AID 651580;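 active = mean inhibition across four replicates of at least 40 percent at the single tested concentration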). Particulars: HIF-2a luciferase reporter luminescence, overnight, at 18.8 µM, stronger effect = higher value.
Assay [2] can be described thus: HIF-1a luciferase reporter signal reduction – MiaPaCa-2 cells, single concentration, counter-screen for HIF-2a inhibitor project, confirmation (AID 651589). Particulars: MiaPaCa-2 HIF-1a luciferase reporter, desferoxamine, overnight; at 18.8 µM; stronger effect = higher value.
A short description of assay [3]: NFkB reporter suppression in cystic fibrosis bronchial cells – cell-based, uHTS hits, panel, cytotoxicity readout, dose response (AID 624344). As to conditions: CF bronchial epithelial cells, PAF-induced NFkB reporter inhibition, with PAF, run 1; at 79 µM (top of the series) unless noted.
Assay in assay [4]: as above
Particulars: CF bronchial epithelial cells, PAF-induced NFkB reporter inhibition, with PAF, run 2; at 79 µM (top of the series) unless noted.

For assay [5], the target named is Tumor necrosis factor receptor superfamily member 10B (Homo sapiens) (UniProt O14763). Put plainly: viability loss of caspase-8 NB7 cells with TRAIL – with/without TRAIL, luminescence panel, confirmation (AID 651596; in the data active = activity above about 50%). Particulars: NB7 neuroblastoma + caspase-8, TRAIL sensitization, NB7 Caspase-8, with TRAIL, mean of runs, at 10 µM, stronger effect = higher value.
Chain of Tumor necrosis factor receptor superfamily member 10B (Homo sapiens) (O14763 whole entry, looked up): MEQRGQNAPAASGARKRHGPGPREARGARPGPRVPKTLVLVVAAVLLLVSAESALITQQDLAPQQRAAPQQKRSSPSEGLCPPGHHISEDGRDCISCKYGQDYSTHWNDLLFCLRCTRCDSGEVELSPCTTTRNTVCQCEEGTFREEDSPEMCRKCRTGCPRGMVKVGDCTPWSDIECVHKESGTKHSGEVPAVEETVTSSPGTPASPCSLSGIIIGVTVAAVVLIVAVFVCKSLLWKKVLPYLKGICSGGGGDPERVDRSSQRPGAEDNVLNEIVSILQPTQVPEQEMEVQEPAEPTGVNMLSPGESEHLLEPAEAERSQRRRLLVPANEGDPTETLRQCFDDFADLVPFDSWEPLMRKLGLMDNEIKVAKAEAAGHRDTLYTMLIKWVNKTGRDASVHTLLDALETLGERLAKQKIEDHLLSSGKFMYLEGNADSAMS
Assay in assay [6]: as above
As to conditions: NB7 neuroblastoma + caspase-8, without TRAIL, NB7 Caspase-8, without TRAIL, mean of runs, at 10 µM.

The target of assay [7] is Tumor necrosis factor receptor superfamily member 10B (Homo sapiens) (UniProt O14763). Put plainly: compound enhancement of TRAIL-induced cell killing – NB7 cells plus caspase-8, luminescence, panel, dose response (AID 652002). As to conditions: NB7 neuroblastoma +caspase-8, TRAIL sensitization, luminescence viability, NB7+Caspase-8, with TRAIL, run 1; at 12.5 µM (top of the series).

Assay [8] shares this target. Described as above. Particulars: NB7 neuroblastoma +caspase-8, TRAIL sensitization, luminescence viability, NB7+Caspase-8, with TRAIL, run 2; at 12.5 µM (top of the series).
Assay in assay [9]: as above
Particulars: NB7 neuroblastoma +caspase-8, no TRAIL, compound-alone cytotoxicity counter-screen, luminescence viability, NB7+Caspase-8, run 1; at 12.5 µM (top of the series) unless noted.

Assay in assay [10]: as above
As to conditions: NB7 neuroblastoma +caspase-8, no TRAIL, compound-alone cytotoxicity counter-screen, luminescence viability, NB7+Caspase-8, run 2; at 12.5 µM (top of the series) unless noted.

In the case of `Cc1cccc(C(=O)Nc2ccc(CC(=O)O)cc2)c1`, the inhibition in assay [1] was 53% (active); in assay [2], 44.8% (inactive).

For `COc1ccc(N(Cc2cc(=O)[nH]c3ccccc23)C(=O)CCl)cc1`, the inhibition was determined as 92.3% in [3] and 88.4% in assay [4]. In addition, the activity in assay [5] worked out at 99.3%; in assay [6] it was 99.5%.

Take `O=C(Nc1ccccc1)c1nnsc1S(=O)(=O)c1ccc(Cl)cc1`: the inhibition in assay [1] was 47.1% (active); in assay [2], -5.15% (inactive).

For the molecule `COc1cc(NC(=O)Cn2ncc(Cl)c(Cl)c2=O)c(C)cc1[N+](=O)[O-]`, the inhibition in [3] amounted to 97.1%; in [4] it was 91.1%. In addition, the values for the activity in [5] and in [6] were 99.2% and 99.3%, respectively.

On to `Cc1ccc(-c2noc(CNC(=O)c3ccoc3C)n2)cc1`, for which the values for the inhibition in [1] and in assay [2] were 0.91% (inactive) and -16.7% (inactive), respectively.

In the case of `CC(C)C[C@@H](N)c1nnc(SCC(=O)c2ccc(Cl)cc2)o1`, the inhibition was 80% (active) in assay [1] and -10.2% (inactive) in [2].

In the case of `Cc1nn(-c2ccccc2)c(Cl)c1C(=O)N1CCN(c2ncnc3c2cnn3-c2ccccc2)CC1`, the inhibition in [3] stood at 114%; in assay [4], 98.4%. The activity in [5] amounted to 82%; in assay [6], 59.6%.

Consider `COC(=O)c1c(NC(=O)CCCC(=O)O)sc2c1CCCCC2`, for which the inhibition in assay [1] was 41.2% (active); in assay [2] it was 27.3% (inactive).

Turning to `CC(C)(C)c1cc(C(=O)N/N=C/c2ccc([N+](=O)[O-])s2)n[nH]1`, the values for the inhibition in assay [1] and in [2] were 74.6% (active) and 98.4% (active), respectively.

As for `Cc1coc2c(O)cc3c(c12)OC1(N2CCCCC2)C(=O)NCCCC31` (stereo not given), the figures for the inhibition in assay [1] and in assay [2] were 1.41% (inactive) and 107% (active), respectively.

As for `CCCSC(=S)NC1CCS(=O)(=O)C1` (stereo not given), the inhibition in [1] is 14.6% (inactive); in assay [2], 68.5% (active).

Consider `Cc1ccccc1C(CC(=O)c1cccs1)C(C#N)C#N` (stereo not given), for which the results for the inhibition in assay [1] and in assay [2] were 28.4% (inactive) and 100% (active), respectively.

As to `CCOc1ccccc1NC(=O)c1nc(S(=O)(=O)Cc2ccccc2)ncc1Cl`, the inhibition was determined as 78% in [3] and 83.5% in assay [4]. For the same molecule, the activity was found to be 79.4% in assay [5] and 99.5% in assay [6].

On to `COC(=O)CCNc1ccc2c(c1)OCCO2`, for which the inhibition is 50.7% (active) in [1] and 56.6% (active) in assay [2].

Consider `O=C(CN1CCN(C2CCS(=O)(=O)C2)CC1)N1N=C(c2ccc(Cl)cc2)CC1c1ccco1` (stereo not given), for which the figures for the inhibition in [1] and in assay [2] were -11% (inactive) and 74.8% (active), respectively.

In the case of `Cc1ccc(C(=O)Nc2cccc(C(F)(F)F)c2)cc1NC(=O)c1nccnc1N`, the inhibition in assay [3] turned out to be 75.2%; in assay [4] it was 76%. Besides, the activity came out at 50.6% in assay [5] and 39% in assay [6].

As to `O=C(Nc1ccc2ccccc2c1)c1ccccc1O`, the inhibition in [3] stood at 102%; in assay [4] it was 90.4%. Besides, the activity in assay [5] is 64.2%; in [6] it was 52.8%.

As to `O=C(COC(=O)c1ccccc1C(=O)c1ccc(Cl)c([N+](=O)[O-])c1)NC1CCCCCC1`, the inhibition in assay [3] came to 110%; in assay [4], 99.7%. Besides, the activity in assay [5] was 98.1%; in assay [6], 97.2%.

On to `CCOc1cc(/C=C(/C#N)c2ccc(Cl)cc2)cc(Cl)c1OCC(=O)O`, for which the inhibition in assay [1] is 98.1% (active); in assay [2], 91.2% (active).

`COc1ccc(OC)c(N(CCN2C(=O)c3ccccc3C2=O)C(=O)CCl)c1`: the values for the inhibition in assay [3] and in assay [4] were 106% and 101%, respectively. Further, the activity in [5] turned out to be 98.7%; in assay [6], 97.6%.

As for `O=[N+]([O-])/C=C/c1ccc2c(ccn2Cc2ccccc2)c1`, the inhibition in assay [1] is 45.4% (active); in [2], 104% (active).

Consider `CCC(C)(C)c1ccc(Oc2ccc(NC(=O)COC(=O)C3=COCCO3)cc2)cc1`, for which the inhibition was 97.8% (active) in assay [1] and 92.9% (active) in assay [2].

Turning to `O=S(=O)([N-]c1nc2ccccc2nc1-[n+]1ccc(Cc2ccccc2)cc1)c1ccc(Br)s1`, the results for the inhibition in [1] and in assay [2] were -48.2% (inactive) and 79.1% (active), respectively.

For the molecule `CCOC(=O)C1=C(CC)Nc2ccccc2N=C1NC(=O)Nc1ccc(Cl)c(Cl)c1`, the results for the inhibition in assay [3] and in assay [4] were 113% and 103%, respectively. In addition, the activity in [5] is 63.9%; in assay [6], 64.3%.

Turning to `COCC(C)n1c(C)cc(C(=O)COc2ccc(C)nc2[N+](=O)[O-])c1C` (stereo not given), the results for the inhibition in assay [1] and in assay [2] were 55% (active) and 41.4% (inactive), respectively.

In the case of `CS(=O)(=O)N(Cc1ccc(Cl)cc1)c1ccc(C(=O)NCCSCc2ccco2)cc1`, the inhibition in assay [1] was -0.82% (inactive); in assay [2], 45.5% (inactive).

For `CCN1CCC(O)(/C=C/c2ccc(C)cc2)C(C(=O)/C=C/c2ccc(C)cc2)C1` (stereo not given), the values for the inhibition in assay [1] and in assay [2] were 5.88% (inactive) and 105% (active), respectively.

As for `CCOC(=O)c1sc(NC(=O)c2cccc(S(=O)(=O)N3CCc4ccccc43)c2)c(C#N)c1C`, the inhibition was found to be 79.6% in assay [3] and 80.5% in assay [4]. The activity in assay [5] came to 53.4%; in [6] it was 41.3%. For the same molecule, the activity, % sensitization was 29.7% in assay [7], -18% in assay [8], 1.22% in assay [9] and -10% in [10].

Turning to `Cc1cc(Cl)c(S(=O)(=O)Nc2ccc3c(c2)OCCO3)cc1OCC(N)=O`, the inhibition in assay [1] is 46.5% (active); in assay [2], 52.6% (active).

As for `O=Nc1ccc(NO)c2ccccc12`, the inhibition in assay [3] turned out to be 77.1% [at 39.5 µM]; in [4], 48.9%. For the same molecule, the results for the activity in assay [5] and in [6] were 79.8% and 47.2%, respectively. Besides, the activity, % sensitization in [7] is 19%; in assay [8], 40.7%; in assay [9], 39.7%; in assay [10], 31.2%.

Consider `CCOC(=O)c1cc2c(C)n(-c3ccc(C)cc3)c(C)c2ccc1=O`, for which the figures for the activity in assay [5] and in assay [6] were 74.9% and 63.9%, respectively.

In the case of `CC(/C=N/NC(=O)c1cccs1)=C\c1ccccc1`, the activity in [5] was determined as 61.9%.

`CCCc1[nH]nc2c1C(C1CC=CCC1)C(C#N)=C(N)O2` (stereo not given): the figures for the inhibition in assay [1] and in assay [2] were 8.58% (inactive) and 39.6% (inactive), respectively.
